# Bioassay records: PubChem, National Center for Advancing Translational Sciences (NCATS)
# The entries come from a sample that favours hits as a whole.
# Pf Dd2 inh: blocks in vitro growth of P. falciparum Dd2; actives 4.3% (n = 120,000); P. falciparum Dd2 growth, SYBR Green, 72 h; AID 1347417; Potency, µM (highest dose often 28.9 µM), for inactives: at the highest dose activity, negative = inhibition, usual class: inhibitors; active = well fitted inhibition curve with a large enough effect;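 also: plate controls were DMSO vehicle for no effect and reference drug for full effect; nearly all actives have a fitted effect of over 65% in size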
#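 Infected erythrocytes (Dd2, 0.3% parasitemia, 2.5% hematocrit final) are added to compound in RPMI-1640/Albumax II medium, grown 72 h at 37C in low oxygen, then lysed with saponin/Triton-X containing SYBR Green and read by fluorescence.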
# * = called active by the depositor; i = inactive; [ ] = remark or other dose. Potency is read from the fitted curve at half-maximal effect.
SMILES,Pf Dd2 inh
CCNc1sc(S(C)(=O)=O)nc1S(=O)(=O)c1ccc(C)cc1,2%
COc1ccc(OC2CN(Cc3ccccc3)C2)cc1,21%[44.1 µM]
O=C(Nc1ccc(Cl)cc1)N1Cc2[nH]cnc2C[C@H]1c1nc(-c2ccc(OC(F)(F)F)cc2)no1,i
CC1(C(=O)N2C[C@@H](COc3cccnc3)[C@H](c3ccccn3)C2)CC1,1%
CCOC(=O)C1(Cc2ccccc2)CCNCC1,5.6µM*
COc1ccc(OC2CCN(C(C)=O)CC2)c(C(=O)N2CCCCC2CCO)c1 (stereo not drawn),-11%
Cc1cc(-c2nc3ncccc3o2)ccc1NC(=O)COc1cc(C)c(Cl)c(C)c1,4%
COc1cc(Cl)ccc1C(=O)NC1CCN(c2cc(C(F)(F)F)nc(C)n2)CC1,5µM*
COc1ccccc1-n1cc(C(=O)NC[C@@H]2C[C@H](F)CN2)cn1,21%
COc1ccccc1-c1onc(C)c1C(=O)NCCc1ccc(F)cc1,i
COCc1nc2nc(-c3ccccc3)c(-c3ccccc3O)cc2n1C,4.5µM*
CN(C)c1ccc(CN2CCC3(C2)C(=NC2CCCCC2)NC(=O)N3c2cc(F)cc(F)c2)cc1 (stereo not drawn),10µM*
Cc1cc(C(=O)NC(C)c2cnc(N3CCCCCCC3)nc2C)n[nH]1 (stereo not drawn),3%
Cc1cc(C)c(CNC(=O)c2nc(-c3ccccc3)cc3[nH]ccc23)c(=O)[nH]1,-1%[44.1 µM]
COc1cc(NC(=O)CCC2CCCN(Cc3ncccn3)C2)cc(OC)c1 (stereo not drawn),-23%
COc1ccc(N2CCN(C(CNC(=O)C(=O)NCc3cccnc3)c3cccnc3)CC2)cc1 (stereo not drawn),-15%[0.594 µM]
CNS(=O)(=O)c1cc(-c2nnc(Nc3cc(C)ccc3C)c3ccccc23)ccc1C,5µM*
COCCNC(=O)c1ccc2c(c1)C1(CCN(C)C1)CN2Cc1csc(C)n1 (stereo not drawn),i
CCc1nn(-c2ccc(OC)cc2)c(Oc2ccccc2F)c1CCC(=O)NCCOC,i
Cc1ccc(C)c2c(C)c(C(=O)N3CCCC(O)(CN4CCCC4)C3)[nH]c12 (stereo not drawn),11µM*
CCOC(=O)C1(Cc2ccccc2)CCCN(C(=O)c2ccccc2SC)C1 (stereo not drawn),-34%
COc1ccc(CN2CCc3oc(C)c(C(=O)N4CCN(C(C)=O)CC4)c3C2)cc1,-13%
CC(C)(CC(=O)O)CC(=O)N1C[C@@H]2C[C@H](C1)c1c(-c3cccs3)ccc(=O)n1C2,-10%[44.1 µM]
CCOC(=O)c1cc(-c2ccccc2)n(CCC(=O)NCCc2cccc(C)c2)c1C,-3%
Cc1cc2cc(-c3c(C)noc3C)nc(Nc3ccccc3)c2o1,-28%[44.1 µM]
SMILES,Pf Dd2 inh
Cn1ccnc1CN1CCCC(c2ccc(C(=O)O)cc2)C1 (stereo not drawn),-3%
Cc1ccc(F)cc1-c1nccc2c(=O)cc(N(C)C)oc12,-1%[44.1 µM]
CCn1nccc1C(=O)N1CCCn2cc(-c3ccccc3)nc21,i
Cc1ccc(-c2cc3c(=O)n(CCNC(=O)c4nccc5ccccc45)ccn3n2)c(C)c1,-6%
COc1ccccc1N1CCC(N2CCN(CCCc3ccccc3)C(CCO)C2)CC1 (stereo not drawn),10µM*
COc1ccccc1-c1cc2c(nc1OC)nc(CC1CC1)n2C,13µM*
CN1C(=O)c2cccn2CC1CNC(=O)Cc1cccc(F)c1 (stereo not drawn),-9%
COc1ccc2c(CNC3CCCCCC3)c(C(=O)O)n(Cc3ccc(C)cc3)c2c1,8.9µM*
O=C(NCC(F)(F)F)c1cc(C2CC2)nc2onc(C3CCCNC3)c12 (stereo not drawn),2%
CC(C)Cc1cn(CC2CCCN(C(=O)NC3CCCCCC3)C2)nn1 (stereo not drawn),0%
Clc1cccc(-c2cnc([C@@H]3COCCN3C3CCCCC3)[nH]2)c1,11µM*
Cc1ccc(C2Cn3nnc(C(=O)N4CCC(C(=O)NC5CCCCC5)CC4)c3CO2)cc1 (stereo not drawn),-5%
Cn1cc(CN2CCCC(C(=O)N3CCOCC3)C2)c(-c2ccc(C3CCCCC3)cc2)n1 (stereo not drawn),-23%
CCCOc1ccc(/C=C/C(=O)Nc2sc3c(c2C(=O)OCC)CCC(C)C3)cc1OC (stereo not drawn),43%
COc1ccc(CNC(=O)N2CCCCCCNC(=O)CC2)cc1,-9%
CCc1cc(N2CCN(C)C(C(=O)O)C2)nc(N2CCOCC2)n1 (stereo not drawn),2%
COc1ncccc1-c1cc2c(ccn2CC2CCN(C)CC2)c(N2CCOCC2)n1,8.9µM*
O=C1CC(c2ccccc2)N(Cc2ccncc2)CCCN(C(=O)c2cc3ccccc3[nH]2)CCN1 (stereo not drawn),3.5µM*
COc1cccc(N2C(=O)NC(=NC3CCCCC3)C23CCN(C(=O)OCc2ccccc2)C3)c1 (stereo not drawn),i
Cn1nccc1C(=O)N1CCC2(CC1)CC(N(C(=O)c1ccccc1)C1CC1)CCO2 (stereo not drawn),i
N#Cc1ccc(CN2C[C@@H](CO)[C@H](NC(=O)c3ccccc3)C2)cc1,-23%
Cn1c(Cn2cccn2)nnc1C1CC(NC(=O)COc2cccnc2)C1 (stereo not drawn),-23%
Cn1ccc(Nc2nccc3c(=O)cc(-c4cccnc4)oc23)n1,i
COCCn1ncc(N2CCC(C(=O)Nc3cc(OC)cc(OC)c3)C2)cc1=O (stereo not drawn),-25%
CCCCN1C(=O)[C@@H]2C[C@@H](O)CN2C2(CN(C3CCN(C(C)=O)CC3)C2)C1=O,11%[44.1 µM]
SMILES,Pf Dd2 inh
O=C1Nc2ccccc2CC12CN(Cc1ccc(C(F)(F)F)cc1)C2,54%
COc1ccc(S(=O)(=O)NC[C@H]2COCc3nc4c(C)cccc4n32)cc1,-16%[44.1 µM]
COCCNC(=O)CC[C@]12CC[C@](C)(O)C[C@H]1C(C)(C)C[C@@H]2NS(=O)(=O)c1ccc(C)cc1,-23%
COc1ccccc1OCc1nc2c(n1Cc1ccccc1)C(=O)N(Cc1cccc(Cl)c1)CCN2,10µM*
Cc1cc(C(=O)N2CCCC(Cc3nc(C4CCOCC4)no3)C2)nn1C (stereo not drawn),12%
Cc1cccc(C(=O)N2CCc3cc(CNC(=O)CSc4ccccc4)ccc32)c1,i
CN1CCN(C(=O)c2ccc3c(c2)N(Cc2cccc(Cl)c2)C(=O)c2ccccc2S3(=O)=O)CC1,i
Cc1nc2c(-c3ccccc3)c(C)[nH]n2c(=O)c1Cc1ccc(Br)cc1,7.9µM*
CCOC(=O)c1ccc(NC(=O)CN2C(=O)C(C)(C)c3ccccc32)cc1,15%
CCNC(=O)c1n[nH]c2c1CN(C(=O)c1ccccc1OC(F)(F)F)CC2,-9%
Cc1cccc(NC(=O)N2CCCC(Cc3noc(C4CC4)n3)C2)c1 (stereo not drawn),1%
CCc1cccc(NC(=O)N2CCC3(CC2)CC(=O)N(Cc2ccccc2)C3)c1,i
O=C([C@H]1C[C@@H](O)[C@H](O)[C@@H]2N=C(Nc3ccc(Cl)cc3)S[C@@H]21)N1CCOCC1,-5%[44.1 µM]
Cc1ccnn1CCC(=O)N[C@@H]1COCC[C@H]1Oc1ccc(C(N)=O)cc1,-4%
Cc1cc(S(=O)(=O)N2CC(C(=O)NCc3ccncc3)C3(CCOCC3)C2)ccc1F (stereo not drawn),-11%
O=C(NC1CCCCC1)C1CN(C(=O)c2ccccc2)CC12CCOCC2 (stereo not drawn),-9%
CCN(CC)C(=O)Cn1cc(SCC(=O)Nc2cccc(C)c2)c2ccccc21,-4%
